According to PubChem BioAssay AID485288 (Southern Research Specialized Biocontainment Screening …, 2010):
Measured potencies and affinities stand elsewhere.

biological target: Large T antigen (Simian virus 40) (UniProt P03070); assay: inhibition of TAg ATP hydrolysis – biochemical, ADP-Hunter detection, purified TAg, synthesized compounds, set 3, SAR follow-up (AID 485288); conditions: purified TAg ATPase, ADP-Hunter fluorescence; series mostly up to 100 µM; inhibition: at the top concentration
Sequence (P03070 whole entry, looked up): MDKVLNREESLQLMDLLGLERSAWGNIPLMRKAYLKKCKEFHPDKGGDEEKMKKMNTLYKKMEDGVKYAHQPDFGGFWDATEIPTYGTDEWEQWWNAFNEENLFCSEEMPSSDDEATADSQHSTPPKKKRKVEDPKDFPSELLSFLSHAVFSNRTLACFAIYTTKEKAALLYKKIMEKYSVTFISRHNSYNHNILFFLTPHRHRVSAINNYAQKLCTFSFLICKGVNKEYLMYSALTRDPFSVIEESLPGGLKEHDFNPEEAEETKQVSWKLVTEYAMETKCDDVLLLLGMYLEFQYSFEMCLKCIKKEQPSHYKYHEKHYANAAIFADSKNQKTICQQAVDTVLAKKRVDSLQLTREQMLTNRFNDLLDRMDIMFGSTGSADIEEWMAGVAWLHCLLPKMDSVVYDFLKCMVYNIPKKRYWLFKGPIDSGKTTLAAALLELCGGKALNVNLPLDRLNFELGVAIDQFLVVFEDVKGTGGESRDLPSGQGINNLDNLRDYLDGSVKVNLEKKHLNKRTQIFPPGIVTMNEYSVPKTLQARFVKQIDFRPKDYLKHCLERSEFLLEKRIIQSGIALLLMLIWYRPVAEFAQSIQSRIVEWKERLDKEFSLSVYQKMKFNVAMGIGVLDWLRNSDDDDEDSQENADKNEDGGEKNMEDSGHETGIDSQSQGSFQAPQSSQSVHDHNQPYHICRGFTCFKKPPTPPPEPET

inhibition, inactive:
FC(F)(c1nnnn1-c1ccccc1)c1nnc2ccccn12 15.4%
Cc1ccccc1-n1nnnc1C(C)(C)N1CCCC1 -23.9%
CC(C)(c1nnnn1-c1ccc(Cl)cc1)N1CCN(C(=O)c2ccco2)CC1 24.2%
Cc1ccc(-n2nnnc2C(C)(C)N2CCCCC2)cc1 32%
CC(C)(c1nnnn1-c1ccccc1)N1CCOCC1 -20.2%
CC(=O)c1cc(C(C)(C)c2ccc(O)cc2)cc(C(C)=O)c1O -21.9%
Oc1ccccc1Cc1ccccc1O -4.68%
CC(C)(c1ccc(O)cc1)c1ccc(Cl)cc1 49.8%
Oc1ccc(Cl)cc1Cc1cc(Cl)ccc1O 41%
